Reference: PubChem BioAssay (EPA / NIEHS)
Where “and” joins values, the source holds several entries; their conditions need not be identical. Identical values can stand only once. Records with an inconclusive call do not appear. The source holds several records for some structures; these can differ, active in one and inactive in another. Calls of active or inactive are those of the source. How the source made its calls: active means hit-call score of the fitted dose curve at least 0.9, where 1 is the maximum; inconclusive means response in the unintended direction; inactive means score below 0.9.

Experiments:
[1] = target: Cellular tumor antigen p53 (Homo sapiens) (UniProt P04637); assay: TOX21_p53_BLA_p2_ratio: Tox21 HCT-116 p53 Agonism Beta-lactamase Assay, Ratio, Phase 2 (AID 2283592)
Method in brief: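 Read-out is the blue/green (460/530 nm, 405 nm excitation) ratio after 2 h CCF4-AM loading, fitted as gain versus DMSO. Compounds, pinned at 217-fold dilution from DMSO stocks, stayed 16 h on HCT-116 beta-lactamase reporter cells seeded 5 h earlier.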

[2] = target: Cellular tumor antigen p53 (Homo sapiens) (UniProt P04637); assay: TOX21_p53_BLA_p3_ratio: Tox21 HCT-116 p53 Agonism Beta-lactamase Assay, Ratio, Phase 3 (AID 2283596)
Method in brief: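 Cells were seeded at 4000/well, rested 5 h at 37C, then dosed with DMSO compound solutions (217-fold dilution) for 16 h. CCF4-AM substrate was loaded for 2 h at room temperature, and the 460/530 nm emission ratio was fitted for gain of signal versus DMSO.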

[3] = TOX21_p53_BLA_p5_viability: Viability Assessment in the Tox21 HCT-116 p53 Agonism Beta-lactamase Assay, Phase 5 (AID 2283600)
Method in brief: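 Viability came from CellTiter-Glo ATP luminescence, read after 30 min at room temperature. Before this, HCT-116 p53-bla cells (4000/well) had 16 hours of compound exposure at 37C, with DMSO stocks diluted 217-fold on transfer.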

[4] = target: Cellular tumor antigen p53 (Homo sapiens) (UniProt P04637); assay: TOX21_p53_BLA_p4_ratio: Tox21 HCT-116 p53 Agonism Beta-lactamase Assay, Ratio, Phase 4 (AID 2283601)
Method in brief: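 HCT116 cells carrying an inducible beta-lactamase reporter were plated at 4000 cells/well, rested 5 h, then exposed to compounds in DMSO (217-fold dilution) for 16 h at 37C. CCF4-AM substrate was loaded 2 h at room temperature; 460/530 nm emission ratio scored gain-of-signal versus DMSO.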

[5] = target: Cellular tumor antigen p53 (Homo sapiens) (UniProt P04637); assay: TOX21_p53_BLA_p5_ratio: Tox21 HCT-116 p53 Agonism Beta-lactamase Assay, Ratio, Phase 5 (AID 2283599)
Method in brief: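 HCT-116 cells carrying a p53-inducible beta-lactamase reporter were seeded at 4000 cells/well and dosed after 5 h with compound in DMSO (217-fold dilution). After 16 h at 37C, CCF4-AM substrate was added for 2 h, and the 460/530 nm emission ratio was scored as gain-of-signal versus DMSO.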

[6] = TOX21_p53_BLA_p4_viability: Viability Assessment in the Tox21 HCT-116 p53 Agonism Beta-lactamase Assay, Phase 4 (AID 2283597);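 further: hits lower the luminescence signal meaning cytotoxicity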
Method in brief: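 Cytotoxicity as reduced cellular ATP (CellTiter-Glo luminescence, 30 min room temperature), measured in the same wells following the CCF4 FRET p53 reading. Human HCT-116 cells received compounds in DMSO (217-fold dilution) for 16 h.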

[7] = TOX21_p53_BLA_p3_viability: Viability Assessment in the Tox21 HCT-116 p53 Agonism Beta-lactamase Assay, Phase 3 (AID 2283593);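 further: cells exposed to compound for 16 h before reading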
Method in brief: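 HCT-116 cells (4000/well) rested 5 h at 37C, then got DMSO compounds by pin tool (217-fold dilution) for 16 h at 37C, 5% CO2. After the bla read, CellTiter-Glo was added and luminescence read at 30 min, room temperature.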

[8] = test system: Thyroperoxidase (TPO), gene 54314; assay: CCTE_Simmons_AUR_rTPO: CCTE's Amplex UltraRed Assay for Thyroperoxidase (TPO) Inhibition, Simmons Lab (AID 2283662);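 on AC50: potency for loss of signal meaning inhibition of peroxidase activity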
Method in brief: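 Rat thyroid microsomal TPO + 25 uM AUR in 200 mM K phosphate; cpd 5 nM–87.5 uM [final], 8 conc, 0.5% DMSO; 300 uM H2O2 starts rxn; 37C dark 30 min; endpoint FI 544/590 nm; n=3.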

[9] = CCTE_Simmons_CellTiterGLO_HEK293T: Viability Assessment in CCTE's Assays for Thyroperoxidase (TPO) Inhibition, Simmons Lab (AID 2283665);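 on AC50: cells exposed to compound for 24 h before readout; actives reduce ATP signal below DMSO vehicle meaning cytotoxicity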
Method in brief: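 Luciferase-coupled ATP content after 24 h exposure gives viability; 8-point series from 5 nM to 87.5 uM final in 0.5% DMSO. Human HEK293T cells, 1% FBS medium, three biological replicates, dichlone positive control.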

Measured: AC50

Cellular tumor antigen p53 (Homo sapiens), sequence (P04637 whole entry, looked up): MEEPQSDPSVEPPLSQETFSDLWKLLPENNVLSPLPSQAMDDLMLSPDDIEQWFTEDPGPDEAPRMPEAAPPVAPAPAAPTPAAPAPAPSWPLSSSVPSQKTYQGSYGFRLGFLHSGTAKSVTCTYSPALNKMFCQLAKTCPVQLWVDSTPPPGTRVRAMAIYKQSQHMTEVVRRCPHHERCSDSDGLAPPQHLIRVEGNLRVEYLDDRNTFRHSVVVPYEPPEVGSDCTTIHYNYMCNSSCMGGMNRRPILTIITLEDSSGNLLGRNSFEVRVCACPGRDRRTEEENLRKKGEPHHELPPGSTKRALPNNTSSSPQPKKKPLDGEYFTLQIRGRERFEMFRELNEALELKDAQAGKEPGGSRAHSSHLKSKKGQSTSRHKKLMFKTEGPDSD

Cc1ccc([N+](=O)[O-])cc1S(=O)(=O)O
inactive: [1] | [2] | [3] | [4]

O=c1[nH]c(=O)c2[nH]c(=O)[nH]c2[nH]1
inactive: [1] | [5] | [4]

COC(=O)c1sccc1S(N)(=O)=O
inactive: [1] | [6] | [5] | [4]

OCCNCc1ccccc1
inactive: [7] | [2] | [6] | [5] | [3]

CCOC(=O)NNc1nncc2ccccc12
inactive: [1] | [2] | [5] | [3] | [4]

C=CC(=O)OCCC(=O)O
inactive: [1] | [2] | [4]

Cc1ccc(C(C)c2ccc(C)c(C)c2)cc1C
inactive: [1] | [2] | [5] | [4]

NC(=O)N=NC(N)=O
inactive: [1] | [6] | [5] | [3] | [4]

C=CC(C)(CCC=C(C)C)OC(=O)C(C)C (stereo not drawn)
inactive: [1] | [5] | [4]

CNC(=S)NN
active: [8] 22.5 µM
inactive: [1] | [2] | [3] | [4] | [9]

CCCCCCOC(=O)C(C)CC (stereo not drawn)
inactive: [1] | [6] | [4]

CCO[Si](C)(OCC)OCC
inactive: [1] | [2] | [5] | [3] | [4]

O=C(c1ccccc1)c1ccc(O)c(O)c1O
inactive: [1] | [2] | [5] | [4] | [9]
active: [8] 2.12 µM

CC(=O)OCC(=O)[C@@]12N=C(C)O[C@@H]1C[C@H]1[C@@H]3CCC4=CC(=O)C=C[C@]4(C)[C@H]3[C@@H](O)C[C@@]12C
inactive: [1] | [6] | [3] | [4]

O=C1CCCC(=O)O1
inactive: [1] | [6] | [5] | [3] | [4]

O=C(O)c1cc2ccccc2nc1C(=O)O
inactive: [1] | [6] | [5] | [4]

CCCCCCCCCCOC(C)=O
inactive: [1] | [2] | [3] | [4]

CC(C)(C)c1ccc(OC(=O)c2ccccc2O)cc1
inactive: [1] | [6] | [4]

CC(C)COC(=O)C=Cc1ccccc1
inactive: [1] | [2] | [5] | [3] | [4]

N[C@H]1C(O)O[C@H](CO)[C@H](O)[C@@H]1O (stereo partly drawn)
not listed: [1] | [8] | [9]
inactive: all other assays above

CC(C)CCCCCOC(=O)CCS
inactive: [1] | [2] | [5]

O=C1C=CC(=O)O1
inactive: [1] | [5] | [3] | [4]

c1ccc(CCCc2ccncc2)cc1
inactive: [1] | [2] | [3] | [4]

CCN(CCO)c1cccc(C)c1
inactive: [1] | [2] | [5]

Cc1ccc(C(C)(C)C)cc1
inactive: [1] | [2] | [5] | [3] | [4]

COC(=O)c1c(C)cc(O)c(C)c1O
active: [8] 11.6 µM
inactive: [1] | [6] | [5] | [3] | [4]

[Cl][Nd]([Cl])[Cl]
inactive: [7] | [6] | [5]

COc1ccc(-c2coc3cc(O)ccc3c2=O)cc1
inactive: [7] | [2] | [6] | [3]

O=S(=O)(O)c1ccc2cc(O)c(S(=O)(=O)O)cc2c1
inactive: [7] | [6] | [5] | [3]

CCCCCc1ccc(Cl)cc1
inactive: [2] | [5] | [4]

CCc1ccc2c(c1)C(=O)c1ccccc1C2=O
inactive: [7] | [3]

OCCN(CCO)c1ccccc1
inactive: [7] | [5] | [3]

C=CCOc1c(Br)cc(Br)cc1Br
inactive: [7] | [2] | [5] | [3] | [4]

CCN(Cc1cccc(S(=O)(=O)O)c1)c1ccc(C(=C2C=CC(=[N+](CC)Cc3cccc(S(=O)(=O)[O-])c3)C=C2)c2ccccc2)cc1
inactive: [7] | [6] | [5] | [4]

CC(=O)[C@H]1[C@H](C#N)C[C@H]2[C@@H]3CC=C4C[C@@H](O)CC[C@]4(C)[C@H]3CC[C@@]21C
inactive: [6] | [5] | [3] | [4]

CC(CC=O)c1ccccc1 (stereo not drawn)
inactive: [7] | [2] | [6] | [3]

CC1=CC[C@H](C(C)C)C=C1
inactive: [7] | [6] | [3]

FC(F)(F)C(=NOCC1OCCO1)c1ccc(Cl)cc1
inactive: [7] | [2] | [6] | [3] | [4]

COC(=O)/C=C\C(=O)O
inactive: [7] | [5] | [3] | [4]

CC/C=C\C/C=C\C/C=C\CCCCCCCC(=O)O
inactive: [9]
active: [8] 28.7 µM

CC(C)(C)c1ccc(N)cc1
inactive: [9]
active: [8] 0.106 µM

O=C(C(Cl)Cl)N1CCOC12CCCCC2
inactive: [2] | [6]

CCCCC/C=C\CCC=O
inactive: [7] | [2] | [6] | [5] | [4]

COCCOCCOCCOCCOC
inactive: [6] | [3] | [4]

Cc1ccc(N/N=c2\c(=O)cc/c(=N/Nc3ccc(S(=O)(=O)O)cc3)c2=O)c(C)c1
active: [8] 28.9 µM | [9] 76.6 µM
not listed: [1] | [2]
inactive: all other assays above

CCCCCCCC[N+](C)(CCCCCCCC)CCCCCCCC
active: [8] 23.7 µM | [9] 7.14 µM

CC(=O)Oc1ccc(C(C)=O)cc1
inactive: [7] | [2] | [5] | [3] | [4]

O=c1n(CCO)c(=O)n(CCO)c(=O)n1CCO
inactive: [2] | [6] | [5] | [3] | [4]

C=C1[C@H]2CC[C@@H]3[C@H]2C(C)(C)CCC[C@]13C
inactive: [2] | [6]

CCOCC(=O)O
inactive: [2] | [6] | [5] | [3]

O=P(O)(O)Oc1ccccc1
inactive: [2] | [6] | [5] | [3]

CCCCCC/C=C\CCCCCCCC(=O)O
active: [7] 76.5 µM
inactive: [2] | [3] | [4]

CC1=CC[C@H]2C[C@@H]1C2(C)C
inactive: [6]

C=C(C)[C@H]1CC=C(C)CC1
inactive: [5] | [4]

CCCCC(CC)COC(=O)c1ccccc1O (stereo not drawn)
inactive: [7] | [6] | [3] | [4]

N#CCc1ccc(Cl)cc1Cl
inactive: [6] | [5] | [4]

CC(C)=CCCC(C)C=O (stereo not drawn)
inactive: [7] | [6] | [5] | [3] | [4]

O=C(O)Cc1c(Cl)ccc(Cl)c1Cl
inactive: [2] | [6] | [3]

CCOC(=O)CC(C(C)=O)C(C)=O
inactive: [7] | [2] | [5]

CC(C)(C)c1ccc(-c2ccc(C(C)(C)C)cc2)cc1
inactive: [8]

O=C(O)c1cc(Cl)cc([N+](=O)[O-])c1Cl
inactive: [6] | [3] | [4]

C[Si](C)O[Si](C)(C)O[Si](C)(C)O[Si](C)C
inactive: [2] | [3]

CCCCCCCCC(=O)OCC
inactive: [2] | [6] | [5] | [3]

CC(=O)c1ccc2c(c1)CCCC2
inactive: [7] | [2] | [4]

C=C(C)C(=O)OCC(C)C
inactive: [7] | [2] | [5] | [4]

O=S1(=O)OC(c2ccc(O)cc2)(c2ccc(O)cc2)c2ccccc21
active: [8] 24.9 µM and 22.2 µM | [9] 72 µM
inactive: [9]
